These results are taken from PubChem BioAssay (NCATS).

Values without a mark were called inactive. Results filed as inconclusive are left out. Some of the results follow. The source made the active and inactive calls. The call rests on the fitted dose curve; in most records, active means well fitted curve in the direction sought with a large enough effect; inconclusive means small, poorly fitted or top-dose-only effect, or another doubt; inactive means no such curve, though single readings can be large; an effect the other way counts as inactive or inconclusive.

Test [1] concerns the target Rap guanine nucleotide exchange factor 3 (Homo sapiens) (UniProt O95398). In words: Confirmatory qHTS for agonist of cAMP-regulated guanine nucleotide exchange factor 3 (EPAC1) (AID 1645881). Further: nearly all actives have a fitted effect of over 75% in size. Further: potency means the concentration at half of the fitted maximal effect.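 On activation: EPAC1 catalysed release of BODIPY-GDP from Rap1B seen as fluorescence loss; 100% = effect of cAMP agonist control.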
Test [2] concerns the target Rap guanine nucleotide exchange factor 4 (Homo sapiens) (UniProt Q8WZA2). In words: Confirmatory qHTS for agonist of cAMP-regulated guanine nucleotide exchange factor 4 (EPAC2) (AID 1645884).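 Further: nucleotide exchange releases bodipy-GDP from Rap1 and this lowers its fluorescence; nearly all actives have a fitted effect of over 65% in size.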 Further: potency means the concentration at half of the fitted maximal effect. On activation: on the % scale 0 is the no-effect control and ±100 the full control effect.
Test [3] shares this target. In words: Confirmatory qHTS for antagonist of cAMP-regulated guanine nucleotide exchange factor 4 (EPAC2) (AID 1645885). Further: nearly all actives have a fitted effect of over 25% in size. Further: potency means the concentration at half of the fitted maximal effect. On activity change, negative = inhibition: on the % scale 0 is the no-effect control and ±100 the full control effect.
The target of test [4] is Rap guanine nucleotide exchange factor 3 (Homo sapiens) (UniProt O95398). In words: Counterscreen qHTS for antagonist of cAMP-regulated guanine nucleotide exchange factor 3 (EPAC1) (AID 1645888).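 Further: fluorescence loss as bound BODIPY-GDP is released from Rap1B; % of control where 0% means no effect.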 In outline:
(§1)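 Rap1B–BODIPY-GDP (250 nM) with 50 uM GDP; compounds pin-transferred to 9.74 nM–152 uM final (activator) or from 7.32 nM upwards (inhibitor). Fluorescence Ex/Em 480/540 nm read at 5 and 30 min, then after adding cAMP or buffer, at room temperature.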
(The purpose of a counterscreen is to sort out artefacts and off-target activity.)

Test [5] shares this target. In words: Counterscreen qHTS for agonist of cAMP-regulated guanine nucleotide exchange factor 3 (EPAC1) (AID 1645889). Further: % of control where 0% means no effect; nearly all actives have a fitted effect of over 40% in size. In outline: as §1
In test [6] the target is Cytochrome P450 3A4 (Homo sapiens) (UniProt P08684). In words: qHTS Assay for Inhibitors and Substrates of Cytochrome P450 3A4 (AID 884). Further: potency means the concentration at half of the fitted maximal effect; nearly all actives have a fitted effect of over 50% in size. The gist of the method: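 Luminescent readout of luciferin produced by CYP3A4 (20 nM) dealkylation of Luciferin-PPXE, 25 uM (its KM). NADPH-driven reaction ran 60 min at RT after 10 min compound preincubation; data scaled to 57 uM ketoconazole as 100% inhibition.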
Sequence of Cytochrome P450 3A4 (Homo sapiens) (P08684 whole entry, looked up): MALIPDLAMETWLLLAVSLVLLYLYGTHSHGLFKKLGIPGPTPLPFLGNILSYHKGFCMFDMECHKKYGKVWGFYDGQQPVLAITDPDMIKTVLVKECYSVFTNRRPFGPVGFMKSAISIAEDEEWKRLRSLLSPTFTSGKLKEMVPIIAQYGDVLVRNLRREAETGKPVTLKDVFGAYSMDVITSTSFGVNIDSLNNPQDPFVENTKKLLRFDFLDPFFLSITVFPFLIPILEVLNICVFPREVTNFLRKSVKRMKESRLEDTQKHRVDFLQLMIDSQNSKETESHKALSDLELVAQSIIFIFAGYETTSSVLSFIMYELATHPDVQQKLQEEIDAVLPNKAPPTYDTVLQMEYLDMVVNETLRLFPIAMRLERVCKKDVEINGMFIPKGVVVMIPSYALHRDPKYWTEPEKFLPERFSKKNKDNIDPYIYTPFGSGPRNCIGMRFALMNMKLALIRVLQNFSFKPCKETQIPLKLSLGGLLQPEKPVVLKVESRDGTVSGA
Background: In qHTS, concentration-response curves come from the screen itself.

The target is the same in test [7]. In words: qHTS Assay for Activators of Cytochrome P450 3A4 (AID 885). Further: nearly all actives have a fitted effect of over 65% in size. In outline: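 Human CYP3A4 dealkylates Luciferin-PPXE to luciferin, which luciferase detection converts to light. Substrate was at its KM (25uM), buffer 200mM KPO4, reaction 60 min at RT.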
A short description of test [8]: Confirmation and Secondary Assay for Modulators of Hemoglobin Beta Chain Splicing at IVS2 654 locus (AID 910).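 Further: HeLa cells stably carrying EGFP split by mutant beta-globin IVS2-654 intron; potency means the concentration at half of the fitted maximal effect; potency of activators that raise GFP signal by restoring correct splicing.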 In outline: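 HeLa cells stably expressing EGFP interrupted by β-globin IVS2-654 intron, seeded overnight in Opti-MEM/2% FCS, then treated 2 days at 37 °C. Restored splicing read as total peak GFP intensity per well by laser scanning cytometry (488 nm excitation, 500–520 nm emission); 500 nM antisense PNA as control.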

Test [9] has as its target Ubiquitin carboxyl-terminal hydrolase 1 (Homo sapiens) (UniProt O94782). In words: Inhibitors of USP1/UAF1: Pilot qHTS (AID 504865). Further: potency means the concentration at half of the fitted maximal effect; nearly all actives have a fitted effect of over 35% in size. The gist of the method: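 Deubiquitinase activity followed as kinetic rhodamine fluorescence release from 150 nM Ub-Rho. 1 nM USP1/UAF1 with compound, after 15 min room-temperature preincubation, in HEPES pH 7.8 buffer containing TCEP, EDTA, BSA and Tween-20.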

Test [10] concerns the target Vitamin D3 receptor (Homo sapiens) (UniProt P11473). In words: qHTS for Inhibitors of the vitamin D receptor (VDR): Hit Validation using a Beta-Lactamase Assay (AID 602202). Further: on the % scale 0 is the no-effect control and ±100 the full control effect. In outline: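 Stably transfected HEK293 cells expressing VDR-GAL4 DNA-binding domain fusion with UAS-driven beta-lactamase reporter, activated by agonist LG190178; compounds incubated 18 h, then FRET beta-lactam substrate 2 h; cleaved substrate read at 447 nm emission.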

Test [11] in a line: qHTS for Inhibitors of the vitamin D receptor (VDR): Hit Validation using a Cytotoxicity Assay (AID 602204).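 Further: plate controls were DMSO for no effect and high-concentration cycloheximide for full effect; nearly all actives have a fitted effect of over 75% in size.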 The gist of the method: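 Cytotoxicity is flagged by loss of ATP-dependent luminescence in cells treated 18 h with compound. Seeding density was 20,000 cells per well with 4 h pre-incubation; detection took 30 min.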
In test [12] the target is Phosphoglycerate kinase, glycosomal (Trypanosoma brucei brucei) (UniProt P07378). In words: qHTS for inhibitors of Phosphogylcerate Kinase: Hit Validation Screen (AID 686980). Further: potency means the concentration at half of the fitted maximal effect; nearly all actives have a fitted effect of over 65% in size. As to conditions: TbPGK coupled GAPDH assay, Kinase-Glo luminescence. In outline: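 Recombinant glycosomal PGK reaction used 1,3-bisphosphoglycerate generated in-well by GAPDH (100nM final) in 100mM TEA pH 7.6, 5mM MgCl2, 0.01% Tween-20. After 60 minutes at room temperature, ATP was read by Kinase-Glo Plus luminescence end-point.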

Test [13] addresses DNA polymerase iota (Homo sapiens) (UniProt Q9UNA4). As to the kind of experiment: qHTS for Inhibitors of Polymerase Iota: Confirmatory Assay for Cherry-picked Compounds (AID 720496). Further: potency means the concentration at half of the fitted maximal effect. As to conditions: Pol iota primer extension, TAMRA/BHQ fluorescence. The gist of the method:
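Enzyme (10 nM Pol iota) and compound sit together for 15 min at room temperature. Adding annealed primer/TAMRA-reporter/BHQ-2-template substrate, 50 nM final, starts the reaction, which is followed by fluorescence over 10 min.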

For test [14], the target named is Bifunctional 3'-5' exonuclease/ATP-dependent helicase WRN (Homo sapiens) (UniProt Q14191). In words: qHTS for Inhibitors of WRN Helicase: Confirmatory Assay for Cherry-picked Compounds. (AID 720497). Further: potency means the concentration at half of the fitted maximal effect; nearly all actives have a fitted effect of over 65% in size. The settings on record: WRN helicase DNA unwinding, fluorescence kinetic. The gist of the method: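 Kinetic fluorescence helicase read-out (525 nm excitation, 598 nm emission) on a forked duplex substrate at 100 nM with 2 mM ATP. Enzyme: 20 nM WRN, exposed to compound for 15 min at room temperature. Responses normalized to buffer-only and positive-control wells.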
Sequence of Bifunctional 3'-5' exonuclease/ATP-dependent helicase WRN (Homo sapiens) (Q14191 whole entry, looked up): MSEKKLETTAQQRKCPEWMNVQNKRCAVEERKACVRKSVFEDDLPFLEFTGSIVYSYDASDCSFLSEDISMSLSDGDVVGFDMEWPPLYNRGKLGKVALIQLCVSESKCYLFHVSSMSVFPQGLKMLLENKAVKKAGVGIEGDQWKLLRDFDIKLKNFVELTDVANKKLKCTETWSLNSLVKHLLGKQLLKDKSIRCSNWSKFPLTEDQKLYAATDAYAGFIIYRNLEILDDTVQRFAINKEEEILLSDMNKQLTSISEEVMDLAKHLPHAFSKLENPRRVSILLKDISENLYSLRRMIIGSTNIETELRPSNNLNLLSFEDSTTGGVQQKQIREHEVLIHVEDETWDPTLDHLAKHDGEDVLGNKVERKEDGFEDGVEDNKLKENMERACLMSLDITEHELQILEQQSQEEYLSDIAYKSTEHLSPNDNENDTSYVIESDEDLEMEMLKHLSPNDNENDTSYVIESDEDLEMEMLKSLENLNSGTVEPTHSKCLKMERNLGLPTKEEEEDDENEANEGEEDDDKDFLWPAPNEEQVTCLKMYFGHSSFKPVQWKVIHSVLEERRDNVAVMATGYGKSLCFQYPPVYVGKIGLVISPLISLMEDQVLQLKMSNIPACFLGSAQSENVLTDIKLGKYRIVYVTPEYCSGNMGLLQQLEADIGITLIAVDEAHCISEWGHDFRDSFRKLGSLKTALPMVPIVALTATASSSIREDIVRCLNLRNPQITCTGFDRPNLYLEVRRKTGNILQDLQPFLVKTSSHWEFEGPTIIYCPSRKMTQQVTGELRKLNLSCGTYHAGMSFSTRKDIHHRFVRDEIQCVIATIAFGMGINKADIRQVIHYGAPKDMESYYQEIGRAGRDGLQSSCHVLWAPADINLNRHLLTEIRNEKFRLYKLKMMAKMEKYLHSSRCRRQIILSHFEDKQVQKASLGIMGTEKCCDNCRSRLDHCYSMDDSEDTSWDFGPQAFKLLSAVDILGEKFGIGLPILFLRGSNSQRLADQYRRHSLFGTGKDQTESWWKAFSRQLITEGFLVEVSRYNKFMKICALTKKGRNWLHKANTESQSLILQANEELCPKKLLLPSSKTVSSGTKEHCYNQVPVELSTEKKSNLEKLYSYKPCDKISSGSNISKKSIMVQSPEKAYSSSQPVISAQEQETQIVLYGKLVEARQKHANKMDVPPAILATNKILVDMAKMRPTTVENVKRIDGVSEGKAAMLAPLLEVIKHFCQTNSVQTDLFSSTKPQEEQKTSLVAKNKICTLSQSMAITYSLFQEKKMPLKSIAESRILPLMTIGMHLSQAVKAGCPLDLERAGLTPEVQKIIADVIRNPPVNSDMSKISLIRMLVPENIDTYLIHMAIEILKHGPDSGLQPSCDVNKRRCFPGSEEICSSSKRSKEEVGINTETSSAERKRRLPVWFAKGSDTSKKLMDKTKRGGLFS

In test [15] the target is Flap endonuclease 1 (Homo sapiens) (UniProt P39748). In words: qHTS Assay for the Inhibitors of FEN1: Confirmatory Assay for Cherry-picked Compounds (AID 720498). Further: potency means the concentration at half of the fitted maximal effect; nearly all actives have a fitted effect of over 60% in size. The settings on record: FEN1 flap cleavage, TAMRA/BHQ2 fluorogenic DNA substrate. The gist of the method: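 Human FEN1 (10 nM reagent) was preincubated with compounds for 15 min at room temperature, then 50 nM final double-flap DNA substrate (5'-TAMRA flap, BHQ-2 quencher strand) was added. Fluorescence (ex 525/em 598 nm) was read at 0 and 15 min.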
Sequence of Flap endonuclease 1 (Homo sapiens) (P39748 whole entry, looked up): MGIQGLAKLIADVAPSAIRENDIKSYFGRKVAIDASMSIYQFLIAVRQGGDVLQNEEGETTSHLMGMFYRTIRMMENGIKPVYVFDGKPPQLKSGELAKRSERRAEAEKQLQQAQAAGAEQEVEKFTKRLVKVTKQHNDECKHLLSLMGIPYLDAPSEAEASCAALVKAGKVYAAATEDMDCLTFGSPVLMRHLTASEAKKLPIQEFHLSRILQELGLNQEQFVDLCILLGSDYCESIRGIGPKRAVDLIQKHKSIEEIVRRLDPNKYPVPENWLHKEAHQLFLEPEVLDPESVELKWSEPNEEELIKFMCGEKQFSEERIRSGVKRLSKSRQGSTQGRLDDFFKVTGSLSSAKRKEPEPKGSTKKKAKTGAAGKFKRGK

The nature of test [16]: qHTS for Inhibitors of WRN Helicase: Thiazole Orange DNA Binding Counterscreen (AID 720499).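 Further: drop in dye fluorescence marks compound binding to DNA; potency means the concentration at half of the fitted maximal effect; nearly all actives have a fitted effect of over 60% in size.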 The settings on record: thiazole orange DNA binding displacement, fluorescence. In outline: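 Mixture of 100 nM thiazole orange and 50 nM unlabeled DNA exposed to compound 15 min at room temperature. Dye displacement monitored by 480/530 nm fluorescence, identifying nonspecific DNA binders.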

Test [17] addresses DNA polymerase kappa (Homo sapiens) (UniProt Q9UBT6). As to the kind of experiment: qHTS for Inhibitors of Polymerase Kappa: Confirmatory Assay for Cherry-picked Compounds (AID 720501). Further: potency means the concentration at half of the fitted maximal effect. As to conditions: purified Pol-kappa, fluorescent strand-displacement substrate. In outline: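 10 nM human Pol-kappa was preincubated with compound 15 min at room temperature, then 50 nM (final) primer/template substrate with TAMRA-labeled reporter strand and BHQ-2-labeled template added. Fluorescence (Ex 525, Em 598 nm) read at 0 and 10 min.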

The target in test [18] is DNA polymerase eta (Homo sapiens) (UniProt Q9Y253). In words: qHTS for Inhibitors of Polymerase Eta: Confirmatory Assay for Cherry-picked Compounds (AID 720502). Further: potency means the concentration at half of the fitted maximal effect. The settings on record: Pol eta primer extension, TAMRA/BHQ fluorescence, 10 min. The gist of the method:
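Human Pol eta at 10 nM was preincubated with compound for 15 min at room temperature. Reaction was started with TAMRA/BHQ-2-labelled primer-template substrate (50 nM final), with fluorescence read at 0 and 10 min (ex 525, em 598 nm).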

The target of test [19] is RecQ-like DNA helicase BLM (Homo sapiens) (UniProt P54132). In words: qHTS for Inhibitors of WRN Helicase: BLM Helicase Counterscreen for WRN Inhibitors (AID 720503). Further: potency means the concentration at half of the fitted maximal effect; nearly all actives have a fitted effect of over 60% in size. The settings on record: Recombinant BLM helicase DNA unwinding, red fluorescence. In outline:
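BLM at 1 nM was preincubated with compound for 15 min at room temperature in 25 mM Tris-HCl pH 8.0, 50 mM NaCl, 2 mM MgCl2, 1 mM DTT and 0.01% Tween-20. Unwinding was started with 100 nM DNA and 2 mM ATP (final). Fluorescence (ex 525/em 598 nm) was read twice, 15 min apart, and normalized to enzyme-free and DMSO controls.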

Sequence of Rap guanine nucleotide exchange factor 4 (Homo sapiens) (Q8WZA2 whole entry, looked up): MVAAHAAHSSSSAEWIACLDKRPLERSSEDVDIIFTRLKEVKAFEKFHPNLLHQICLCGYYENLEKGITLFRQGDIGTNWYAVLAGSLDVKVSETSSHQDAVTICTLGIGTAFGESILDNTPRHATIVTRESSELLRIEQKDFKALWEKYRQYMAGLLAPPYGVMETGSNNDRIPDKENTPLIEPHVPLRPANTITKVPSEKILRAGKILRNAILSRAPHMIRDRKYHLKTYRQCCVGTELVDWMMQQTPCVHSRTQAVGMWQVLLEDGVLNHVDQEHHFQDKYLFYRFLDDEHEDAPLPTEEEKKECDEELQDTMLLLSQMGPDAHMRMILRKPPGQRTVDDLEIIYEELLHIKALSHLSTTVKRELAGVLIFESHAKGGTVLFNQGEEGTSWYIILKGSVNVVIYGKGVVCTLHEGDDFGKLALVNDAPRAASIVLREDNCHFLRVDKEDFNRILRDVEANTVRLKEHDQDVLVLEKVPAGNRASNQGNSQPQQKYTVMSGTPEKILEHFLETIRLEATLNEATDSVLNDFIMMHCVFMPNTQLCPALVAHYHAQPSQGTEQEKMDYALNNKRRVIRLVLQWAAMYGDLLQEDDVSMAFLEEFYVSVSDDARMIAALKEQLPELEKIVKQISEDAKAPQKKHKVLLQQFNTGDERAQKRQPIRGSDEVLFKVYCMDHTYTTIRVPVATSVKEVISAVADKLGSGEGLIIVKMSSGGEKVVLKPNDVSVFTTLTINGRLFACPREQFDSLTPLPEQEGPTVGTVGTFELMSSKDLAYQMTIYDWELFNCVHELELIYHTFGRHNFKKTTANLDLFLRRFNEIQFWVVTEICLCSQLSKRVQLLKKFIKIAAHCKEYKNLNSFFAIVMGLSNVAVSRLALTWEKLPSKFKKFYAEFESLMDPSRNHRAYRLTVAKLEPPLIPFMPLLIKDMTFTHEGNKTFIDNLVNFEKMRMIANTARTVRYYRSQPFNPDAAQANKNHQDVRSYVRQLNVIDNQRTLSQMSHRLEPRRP
Sequence of Rap guanine nucleotide exchange factor 3 (Homo sapiens) (O95398 whole entry, looked up): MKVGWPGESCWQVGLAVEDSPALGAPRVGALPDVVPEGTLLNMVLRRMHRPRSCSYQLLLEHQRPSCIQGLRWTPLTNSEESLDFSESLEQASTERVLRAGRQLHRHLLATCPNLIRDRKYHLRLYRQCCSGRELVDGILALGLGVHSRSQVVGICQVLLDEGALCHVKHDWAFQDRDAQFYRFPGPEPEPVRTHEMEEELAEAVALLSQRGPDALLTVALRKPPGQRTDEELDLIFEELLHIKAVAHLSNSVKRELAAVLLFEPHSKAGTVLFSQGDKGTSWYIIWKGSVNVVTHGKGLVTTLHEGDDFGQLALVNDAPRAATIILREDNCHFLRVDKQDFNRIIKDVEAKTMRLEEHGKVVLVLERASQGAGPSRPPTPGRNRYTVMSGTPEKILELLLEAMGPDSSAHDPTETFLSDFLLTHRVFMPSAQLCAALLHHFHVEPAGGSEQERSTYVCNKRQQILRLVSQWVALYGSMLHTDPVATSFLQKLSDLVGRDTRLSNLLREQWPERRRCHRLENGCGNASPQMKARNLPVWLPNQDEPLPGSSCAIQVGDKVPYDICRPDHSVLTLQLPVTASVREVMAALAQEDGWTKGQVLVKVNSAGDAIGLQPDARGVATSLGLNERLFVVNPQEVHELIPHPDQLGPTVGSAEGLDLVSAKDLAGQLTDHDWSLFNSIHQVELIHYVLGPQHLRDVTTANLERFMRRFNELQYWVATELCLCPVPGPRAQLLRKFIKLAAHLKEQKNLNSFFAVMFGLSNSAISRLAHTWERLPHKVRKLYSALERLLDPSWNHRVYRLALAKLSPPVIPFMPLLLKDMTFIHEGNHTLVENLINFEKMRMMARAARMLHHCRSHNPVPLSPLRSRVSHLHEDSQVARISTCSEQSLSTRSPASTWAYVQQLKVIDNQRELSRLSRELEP
Sequence of DNA polymerase iota (Homo sapiens) (Q9UNA4 whole entry, looked up): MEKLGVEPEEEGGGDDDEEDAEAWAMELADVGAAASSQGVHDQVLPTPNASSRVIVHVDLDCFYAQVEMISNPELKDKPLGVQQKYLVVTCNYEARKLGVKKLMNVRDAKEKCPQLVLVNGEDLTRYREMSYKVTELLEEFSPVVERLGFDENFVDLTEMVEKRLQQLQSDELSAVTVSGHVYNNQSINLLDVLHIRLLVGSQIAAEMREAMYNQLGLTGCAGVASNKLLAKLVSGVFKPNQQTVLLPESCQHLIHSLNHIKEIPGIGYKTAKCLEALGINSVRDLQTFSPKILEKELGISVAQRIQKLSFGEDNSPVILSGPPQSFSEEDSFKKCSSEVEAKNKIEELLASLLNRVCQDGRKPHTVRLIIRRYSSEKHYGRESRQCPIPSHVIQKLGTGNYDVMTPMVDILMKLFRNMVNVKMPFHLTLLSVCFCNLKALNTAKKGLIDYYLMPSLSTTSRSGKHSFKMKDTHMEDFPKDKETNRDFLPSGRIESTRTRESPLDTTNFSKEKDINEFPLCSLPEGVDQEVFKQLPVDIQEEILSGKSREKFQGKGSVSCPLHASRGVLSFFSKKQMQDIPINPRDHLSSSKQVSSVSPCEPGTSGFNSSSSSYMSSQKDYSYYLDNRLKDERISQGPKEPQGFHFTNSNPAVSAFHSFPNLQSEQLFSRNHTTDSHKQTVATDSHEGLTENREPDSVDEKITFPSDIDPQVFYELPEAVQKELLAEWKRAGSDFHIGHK

In the case of `O=C1NC(=O)N(Cc2ccco2)C(=O)/C1=C/c1cccn1CCOc1ccccc1Cl`, the Potency entry in test [1], in test [2], in test [3] and in test [5] was “inactive” in each case. For the same compound, the outcome in test [4] was inactive.
With `Cc1cc(C=C(C#N)C#N)ccc1N1CCCC1`, the Potency in [1] was 100 µM (active); in [2], 112 µM (active). Further, the compound was classed as inactive in test [4].
Take `CCC(C)c1ccc(N2C(=O)NC(=O)/C(=C/c3cccn3CCOc3ccc(C)cc3)C2=O)cc1` (stereo not drawn): the Potency result in test [1], in test [2], in test [3] and in [5] was “inactive” each time.
With `Cc1ccccc1-c1nc(CN2C(=O)CN=C(c3ccccc3)c3ccccc32)c(C)o1`, the Potency entry in [1] and in [2] was “inactive” in each case. Moreover, the compound was called inactive in test [4].
For the compound `Cc1cccc(CN2C(=O)CN=C(c3ccccc3)c3cc(Cl)ccc32)c1`, in [2], the Potency entry was “inactive”. For the same compound, the outcome in [3] is “inactive [at 12.7 µM]”. Also, the call in [4] was inactive.
`O=c1oc2ccccc2c(O)c1C(c1ccc([N+](=O)[O-])cc1)c1c(O)c2ccccc2oc1=O`: the Potency result in [1] was “inactive”. In addition, in [2], the activation was 0% [at 17.1 µM, percent relative to cAMP agonist control]. The activity change, negative = inhibition in [4] was -13.4% [at 30.8 µM].
Regarding `c1ccc(C(c2ccccc2)c2cccnc2)cc1`, the Potency entry in test [1] was “inactive”. Moreover, in test [4], the outcome was inactive.
In the case of `CC[C@@]1(O)CC(O)c2c(cc3c(c2O)C(=O)c2c(O)ccc(O)c2C3=O)C1C(=O)OC` (stereo partly drawn), the Potency in test [6] was 7.94 µM (active); in [8], 12.6 µM (active); in test [9], 22.4 µM (active). In addition, the Potency entry in [7], in test [1], in test [2] and in test [3] was “inactive” in each case.
As for `Nc1c(Br)cc2c3c(cccc13)-c1ccccc1-2`, the activation in [2] was 8.9% [at 17.1 µM, percent relative to cAMP agonist control]. In addition, the activity change, negative = inhibition in test [3] is 2.51% [at 12.7 µM]; in test [4], 16.7% [at 30.8 µM].
With `CCOC(=O)[C@]12Cc3cc(Cl)ccc3[C@H]1N(CC(=O)OC)C(=O)c1ccccc12`, the Potency entry in test [1] and in [2] was “inactive” throughout. Besides, the call in test [4] was inactive.
`COc1ccc(C2C=C(C)Oc3c2c(=O)oc2ccccc32)cc1OC` (stereo not drawn): the Potency result in test [1] is “inactive”. For the same compound, the Potency in test [3] was 30.1 µM (active). Also, the compound was called inactive in test [4].
For the compound `O=C1NCN(c2ccccc2)C12CCN(C(c1cc3ccccc3o1)c1nnnn1C1CCCCC1)CC2` (stereo not drawn), the Potency result in [1], in test [2] and in test [5] was “inactive” throughout. Besides, the result in [4] was inactive.
Take `COC(=O)C1C2c3ccccc3C(c3ccccc32)C1(C)C(=O)OC` (stereo not drawn): the Potency result in [1] is “inactive”. For the same compound, the activation in test [2] was 9.42% [at 17.1 µM, percent relative to cAMP agonist control]. Besides, the activity change, negative = inhibition in test [4] is 4.93% [at 30.8 µM].
In the case of `COc1cccc(C(c2nnnn2C2CCCCC2)N2CCC3(CC2)C(=O)NCN3c2ccccc2)c1OC` (stereo not drawn), the Potency result in test [1] and in [2] was “inactive” each time. The compound was classed as inactive in [4].
With `CCn1nc(/C=C/c2ccccc2)nc2c(=O)n(C)c(=O)nc1-2`, the Potency result in test [1], in test [2] and in test [5] was “inactive” throughout. The call in test [4] was inactive.
With `O=[N+]([O-])c1ccc(N(CCO)CCO)c2c1no[n+]2[O-]`, the Potency result in [1], in [2] and in test [5] was “inactive” in each case. For the same compound, the call in test [4] was inactive.
Take `Nc1ccc(Cl)cc1C(=O)c1ccccc1Cl`: the activation in test [2] is 8.81% [at 17.1 µM, percent relative to cAMP agonist control]. The activity change, negative = inhibition in test [3] is -22.9% [at 12.7 µM]; in test [4], -0.237% [at 30.8 µM].
Turning to `FC(F)(F)c1cccc(C2NCc3ccccc3-n3cccc32)c1` (stereo not drawn), the activation in test [2] is 12.8% [at 17.1 µM, percent relative to cAMP agonist control]. Besides, the activity change, negative = inhibition is 2.28% [at 12.7 µM] in test [3] and -3.38% [at 30.8 µM] in test [4].
In the case of `COc1ccc(N2C(=O)/C(=C/c3ccco3)C(=O)NC2=S)cc1`, the compound was classed as inactive in test [10] and in [11]. Further, the Potency in [12] is 0.517 µM (active); in test [13], 1.06 µM (active); in [14], 1.52 µM (active); in test [15], 21.3 µM (active); in test [16], 3.41 µM (active); in test [17], 0.67 µM (active). Besides, the figures for the Potency in test [18] and in test [19] were 2.39 µM (active) and 0.215 µM (active), respectively. Besides, in test [1], the Potency entry was “inactive”. Besides, the activation in test [2] is 10.2% [at 17.1 µM, percent relative to cAMP agonist control]. In addition, the activity change, negative = inhibition in test [3] is 33.5% [at 12.7 µM]; in test [4] it was -2.79% [at 30.8 µM].
Take `COc1cccc(C(c2nnnn2Cc2ccccc2)N2CCC(n3c(=O)[nH]c4ccccc43)CC2)c1OC` (stereo not drawn): the Potency entry in test [1] and in [2] was “inactive” in each case. The compound was called inactive in test [4].
On to `O=C1NC(=O)N(Cc2ccc(F)cc2)C(=O)/C1=C\c1ccoc1`, for which the Potency entry in test [1] and in [3] was “inactive” in each case. The call in test [4] was inactive.
